A short description of assay [1]: inhibitors of TNFa-induced NFkB p65 translocation, primary screen, imaging, HUVEC, MLSMR starter and 10KST1 sets (AID 438;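 active = inhibition above 20% together with a positive visual image hit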;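 note: compound added about 3h40 before a 20 min TNFalpha stimulation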;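 for inhibition: signal is the nuclear over cytoplasmic p65 intensity ratio per well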). Conditions: HUVEC TNFa-induced p65 nuclear translocation; cell count: measured here: nuclei count (cytotoxicity indicator), at 2.08 µM; inhibition: at 2 µM, stronger effect = higher value, 0% TNFa-plus-vehicle, 100% no-TNFa wells.
Assay [2] is described as follows: reduction of polyQ htt aggregates in cells – imaging, exon1htt(103Q)mCFP cells, high-content imaging, primary screen (AID 483;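 active = visual image review flags a hit and inhibition of aggregation exceeds 20%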;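 note: compound exposure lasted 3 days before fixation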;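 for nuclei count: percent of the per-plate median nuclei count of sample wells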). Conditions: exon1htt(103Q)mCFP cell line, aggregate imaging, at 2 µM; inhibition of aggregation: stronger effect = higher value; nuclei count: measured here: cell count, toxicity.
The nature of assay [3]: endothelial E-selectin expression blockers – imaging, HUVEC, immunofluorescence, MLSMR starter and 10KST1 sets, primary screen (AID 487;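 active = visually confirmed hit in the image check and inhibition above 20%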;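 for inhibition: signal is fraction of cell area covered by stained E-selectin grains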;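 for nuclei count: 100% = median nuclei count of all wells on the same plate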). Particulars: HUVEC TNFalpha-induced E-selectin immunofluorescence imaging, at 2 µM; inhibition: stronger effect = higher value; nuclei count: measured here: cell number, toxicity.
Assay [4] can be described thus: Primary imaging screen for DUSP6 inhibitors that restore phospho-Erk in transfected HeLa cells, chemical complementation (AID 609;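 active = compounds giving at least 50% inhibition in the cell-based MKP-3 phosphatase rescue imaging test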;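 for inhibition: phospho-Erk level distribution per well compared with pooled transfected vehicle control wells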). Conditions: HeLa MKP-3 transfected, phospho-Erk imaging KS statistic, at 10 µM, cells stimulated with TPA for 15 min.
Assay [5] deals with Dual specificity protein phosphatase 6 (Homo sapiens) (UniProt Q16828). Described as above. Conditions: HeLa MKP-3 transfected, phospho-Erk imaging KS statistic; at 10 µM; stronger effect = higher value; cells stimulated with TPA for 15 min.
The target of assay [6] is Voltage-gated potassium channel subunit beta-2 (Rattus norvegicus) (UniProt P62483). Put plainly: inhibitors of rat Kvbeta2 reductase activity – biochemical, NADPH fluorescence, primary screen (AID 622;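 active = fluorescence slope higher than the sample average by over 3 SD, cut at about -0.22 in these data, passing the limit was not always enough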;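 note: slope of raw intensity against log time taken from 70 to 1610 s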). Particulars: recombinant KvBeta, 4-cyanobenzaldehyde reduction, at 10 µM, stronger effect = higher value.
Assay [7] has the same target. Kind of assay: enhancers of rat Kvbeta2 NADPH turnover – biochemical, NADPH fluorescence, primary screen (AID 623;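 active = NADPH fluorescence slope more negative than the mean of all samples by about 3 SD, 99.7% confidence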;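 note: fluorescence intensity change per second fitted from 20 to 320 s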). Particulars: Recombinant KvBeta, NADPH fluorescence decrease slope, 10 min; at 10 µM; stronger effect = lower value.
Assay [8] deals with Alpha-2C adrenergic receptor (Homo sapiens) (UniProt P18825). Put plainly: compounds altering alpha2C-coupled GIRK flux – cell-based, HEK293 alpha2C/GIRK1/2, thallium flux, primary screen (AID 624;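 active = fluorescence slope after compound addition differing from the mean of all screened samples at 99.7% confidence, in either direction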;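 note: slope of fluorescence ratio to pre-addition baseline per second over 15 to 24 s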). Conditions: thallium flux BTC fluorescence, at 10 µM, actives lie on both sides.
A short description of assay [9]: inhibitors of larval lipid processing in zebrafish, primary screen, whole organism, PED6 fluorescence, gall bladder and intestine (AID 686;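 active = a full or partial loss of lipid-probe fluorescence in the fish gall bladder, intestine or both, judged by eye; inactive = no fluorescence loss, or compound toxic to the fish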;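 note: larvae 5 to 7 days old with five fish per well; signal comes from phospholipase A2 cleavage of quenched PED6 carried via bile; overnight exposure to compound and PED6 before scoring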). Conditions: Zebrafish larvae PED6 lipid processing, fluorescence scoring; screened at 20 µM (by protocol).
Assay [10] can be described thus: loss of swimming-algae plug formation – whole organism, Chlamydomonas reinhardtii, WT vs cilia-less mutant, absorbance, 96-well, primary screen (AID 463189).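 Note: 0% = wild type cc124 cells in DMSO and 100% = ciliumless bld1 mutant cells.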 Particulars: Chlamydomonas reinhardtii gravitaxis, OD600 absorbance, 2 days; at 10 µM; stronger effect = higher value.
Assay [11] is described as follows: blockers of RIG-like receptor reporter activation – cell-based, Sendai virus stimulus, luciferase, 10K MLSCN set, TLR/RLR signaling modifier project, primary screen (AID 602276;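 active = inhibition at or above 50% at 10 µM; inactive = inhibition below 50%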;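 note: firefly luciferase from ISG56 promoter only with Renilla not read in this screen; 0% = Sendai virus plus DMSO and 100% = medium plus DMSO without virus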). Conditions: HEK293 RL24 IRF3 luciferase reporter, at 10 µM, stronger effect = higher value. Background: In a reporter assay the amount or activity of a reporter protein is the signal.
A short description of assay [12]: TLR3 IRF3 reporter activation blockers – cell-based, poly I:C stimulus, luciferase, 10K MLSCN set, primary screen (AID 602277;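 active = inhibition of the reporter signal at or above 50%; inactive = inhibition below 50%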). Conditions: HEK293-TLR3 RL24 IRF3 luciferase reporter, at 10 µM, stronger effect = higher value.
Where [13] appears, read: measured here: cell density z-score.
The mark [14] stands for this setting: measured here: nuclear c-Myc green intensity z-score.
Setting [15] is: measured here: nuclear pErk red intensity z-score, stronger effect = higher value.

Several values for one entry are separate records, joined by “and”; a condition that tells them apart may be missing. Equal entries are not always repeated. Activity calls are given as the source filed them.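 Rule for the calls, unless noted: active = inhibition at or above 50% relative to wild type and mutant plate controls; inactive = inhibition below 50%.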

The values below come from PubChem BioAssay.

Voltage-gated potassium channel subunit beta-2 (Rattus norvegicus), sequence (P62483 whole entry, looked up): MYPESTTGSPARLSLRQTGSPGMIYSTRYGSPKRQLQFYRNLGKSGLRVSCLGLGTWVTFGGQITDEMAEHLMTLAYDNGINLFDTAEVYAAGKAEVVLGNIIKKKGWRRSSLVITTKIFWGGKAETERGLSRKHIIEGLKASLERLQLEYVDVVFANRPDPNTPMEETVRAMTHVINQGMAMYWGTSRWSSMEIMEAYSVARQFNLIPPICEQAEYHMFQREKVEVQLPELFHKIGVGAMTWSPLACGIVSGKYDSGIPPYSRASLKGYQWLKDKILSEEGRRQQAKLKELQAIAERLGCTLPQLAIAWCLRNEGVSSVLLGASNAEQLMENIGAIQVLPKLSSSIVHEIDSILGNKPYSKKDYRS
Alpha-2C adrenergic receptor (Homo sapiens), sequence (P18825 whole entry, looked up): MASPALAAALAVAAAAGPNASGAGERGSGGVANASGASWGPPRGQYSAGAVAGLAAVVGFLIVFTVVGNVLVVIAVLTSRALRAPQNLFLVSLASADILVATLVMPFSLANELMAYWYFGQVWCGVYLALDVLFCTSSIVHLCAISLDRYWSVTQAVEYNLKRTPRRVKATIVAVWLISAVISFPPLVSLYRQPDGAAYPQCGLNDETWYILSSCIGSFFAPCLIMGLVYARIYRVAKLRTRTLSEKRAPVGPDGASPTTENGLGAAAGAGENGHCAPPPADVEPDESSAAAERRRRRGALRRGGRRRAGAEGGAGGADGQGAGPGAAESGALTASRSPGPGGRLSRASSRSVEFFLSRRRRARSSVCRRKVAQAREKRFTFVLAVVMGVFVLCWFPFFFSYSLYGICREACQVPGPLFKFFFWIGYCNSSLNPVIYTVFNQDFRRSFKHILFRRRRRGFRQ
Dual specificity protein phosphatase 6 (Homo sapiens), sequence (Q16828 whole entry, looked up): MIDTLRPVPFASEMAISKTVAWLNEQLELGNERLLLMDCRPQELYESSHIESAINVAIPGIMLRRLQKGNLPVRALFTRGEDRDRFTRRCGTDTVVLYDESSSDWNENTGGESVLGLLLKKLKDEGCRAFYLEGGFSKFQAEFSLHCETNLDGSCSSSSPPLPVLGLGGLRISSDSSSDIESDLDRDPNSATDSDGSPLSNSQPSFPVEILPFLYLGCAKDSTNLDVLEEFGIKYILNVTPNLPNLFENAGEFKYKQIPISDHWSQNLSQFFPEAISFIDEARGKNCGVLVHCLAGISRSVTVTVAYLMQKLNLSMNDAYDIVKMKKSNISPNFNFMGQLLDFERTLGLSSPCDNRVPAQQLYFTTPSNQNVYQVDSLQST

By inhibition is commonly meant the relative decrease from the control value, in per cent. Regarding `CCOC(=O)/C(C#N)=C1\Nc2ccccc2N=C1N(CC(C)C)CC(C)C`, in assay [1], the cell count stood at 586. Further, the inhibition in assay [1] was -7.3% (inactive); in assay [3], -92.9% (inactive); in [5] it was 3.56% (inactive); in [10] it was 1.92% (inactive); in assay [11], -5.84% (inactive); in assay [12], -1.84% (inactive). Also, in assay [2], the inhibition of aggregation is -2.5% (inactive). The results for the nuclei count in [2] and in assay [3] were 105% and 148%, respectively. The figures for the z-score in assay [4] (setting [13]), in [4] (setting [14]) and in assay [4] (setting [15]) were -0.677, -0.872 and -0.406, respectively. In assay [6], the fluorescence slope is -0.524 (inactive). Moreover, the NADPH fluorescence slope in assay [7] is -3.1e-05 (inactive). The slope in assay [8] was 0.00419 (inactive). Further, the compound was classed as inactive in assay [9].
As to `CNC[C@H](O)c1cccc(O)c1`, the cell count in assay [1] came out at 561. Further, the inhibition is 0.6% (inactive) in [1]; -73.1% (inactive) in assay [3]; 14.6% (inactive) in assay [5]; -10.5% (inactive) and 0.836% (inactive) in [10]; 11.5% (inactive) in assay [11]; 41.6% (inactive) in assay [12]. Further, the inhibition of aggregation in [2] was 1.2% (inactive). The nuclei count was determined as 89.3% in assay [2] and 117% in [3]. Also, the results for the z-score in assay [4] (setting [13]), in assay [4] (setting [14]) and in assay [4] (setting [15]) were 0.304, 0.128 and -0.803, respectively. Moreover, in assay [6], the fluorescence slope was -0.468 (inactive). Also, the NADPH fluorescence slope in assay [7] was -5e-05 (inactive). In addition, the slope in assay [8] was 0.00773 (inactive). Also, the call in [9] was inactive.
With `O=[N+]([O-])c1cccc2cn[nH]c12`, in assay [1], the cell count came out at 615. The inhibition in assay [1] is 1.2% (inactive); in assay [3], -87% (inactive); in assay [5] it was 3.45% (inactive); in assay [10], 4.7% (inactive) and 1.19% (inactive); in [11], 15.9% (inactive); in [12] it was 50.4% (active). For the same compound, the inhibition of aggregation in assay [2] was 15.8% (inactive). For the same compound, the nuclei count turned out to be 81.4% in assay [2] and 116% in assay [3]. The z-score was 2.27 in assay [4] (setting [13]), -1.27 in assay [4] (setting [14]) and -1.46 in [4] (setting [15]). In assay [6], the fluorescence slope is -0.448 (inactive). Moreover, the NADPH fluorescence slope in assay [7] is -7.3e-05 (inactive). Further, the slope in assay [8] was 0.00537 (inactive). In addition, the result in assay [9] was inactive.
Consider `CC(=O)Nc1ccc(S(=O)(=O)Nc2nc3n(n2)C(c2ccccc2)CC(=O)N3)cc1` (stereo not given), for which the cell count in assay [1] was found to be 456. Moreover, the inhibition in assay [1] is -7.4% (inactive); in [3] it was -106% (inactive); in assay [5], 21% (inactive); in [10], -0.258% (inactive); in [11] it was 16.4% (inactive); in assay [12], 16.2% (inactive). Besides, in [2], the inhibition of aggregation is -5.2% (inactive). Besides, the nuclei count in assay [2] came out at 116%; in assay [3], 137%. The results for the z-score in assay [4] (setting [13]), in assay [4] (setting [14]) and in [4] (setting [15]) were -0.235, -1.01 and 1.56, respectively. Further, the fluorescence slope in assay [6] is -0.507 (inactive). Further, the NADPH fluorescence slope in assay [7] is -2e-05 (inactive). In addition, the slope in assay [8] was 0.00521 (inactive). For the same compound, in assay [9], the result was inactive.
As to `Nc1ccc(S(=O)(=O)c2ccc(N)cc2)cc1`, the cell count in [1] was 511. For the same compound, the inhibition was -1.5% (inactive) in assay [1]; -20.6% (inactive) in assay [3]; 16.8% (inactive) in [5]; 8.87% (inactive) in assay [10]; -3.01% (inactive) in assay [11]; 11.3% (inactive) in [12]. The inhibition of aggregation in assay [2] is 0.3% (inactive). The nuclei count in assay [2] is 103%; in assay [3] it was 106%. The z-score in assay [4] (setting [13]) is -0.829; in assay [4] (setting [14]), 0.112; in assay [4] (setting [15]) it was 0.308. The fluorescence slope in assay [6] was -0.465 (inactive). The NADPH fluorescence slope in assay [7] is 3.3e-05 (inactive). Further, the slope in assay [8] is 0.00573 (inactive). The compound was classed as inactive in [9].
Take `NS(=O)(=O)c1cc2c(cc1Cl)NC(C1C[C@H]3C=C[C@@H]1C3)NS2(=O)=O` (stereo not given in full): the cell count in assay [1] was found to be 536. Moreover, the inhibition in [1] is -8.9% (inactive); in [3], 6.1% (inactive); in assay [5], -6.41% (inactive); in assay [10], 20.5% (inactive); in assay [11], -6.01% (inactive); in assay [12], -8.05% (inactive). The inhibition of aggregation in [2] was -11.7% (inactive). Further, the nuclei count in assay [2] came to 102%; in assay [3], 120%. In addition, the z-score in [4] (setting [13]) is 0.229; in assay [4] (setting [14]), 0.164; in [4] (setting [15]), 0.0197. In [6], the fluorescence slope is -0.525 (inactive). In addition, the NADPH fluorescence slope in [7] was -1.3e-05 (inactive). Besides, in assay [8], the slope is 0.00377 (inactive). The compound was classed as inactive in [9].
As to `CCOc1ccc(CSC(CC(=O)O)C(=O)O)cc1` (stereo not given), the cell count in assay [1] is 670. The inhibition in [1] is -12.9% (inactive); in [3], -17.6% (inactive); in [5] it was -6.86% (inactive); in assay [10] it was 2.66% (inactive); in assay [11], 13.1% (inactive); in [12], 29.3% (inactive). Besides, in assay [2], the inhibition of aggregation was 18.1% (inactive). The nuclei count in assay [2] was 98.8%; in assay [3], 137%. The results for the z-score in assay [4] (setting [13]), in [4] (setting [14]) and in assay [4] (setting [15]) were -0.325, -0.101 and 1.94, respectively. Also, the fluorescence slope in assay [6] was -0.356 (inactive). Moreover, the NADPH fluorescence slope in assay [7] was -2.7e-05 (inactive). Moreover, the slope in assay [8] is 0.00455 (inactive). Moreover, in assay [9], the outcome was inactive.
Turning to `COCCOC(=O)C1=C(C)NC(C)=C(C(=O)OC(C)C)C1c1cccc([N+](=O)[O-])c1` (stereo not given), the cell count in assay [1] was 617. Further, the inhibition in assay [1] is -5.1% (inactive); in assay [3], -38.8% (inactive); in [5] it was 32.3% (inactive); in assay [10], 10.2% (inactive) and -3.02% (inactive); in assay [11], 19.6% (inactive); in assay [12], 25.9% (inactive). Further, the inhibition of aggregation in [2] was -29.1% (inactive). Also, the results for the nuclei count in assay [2] and in [3] were 98.9% and 122%, respectively. For the same compound, the z-score in assay [4] (setting [13]) is -0.996; in assay [4] (setting [14]), 0.882; in assay [4] (setting [15]), -0.963. For the same compound, in assay [6], the fluorescence slope is -0.534 (inactive). Further, the NADPH fluorescence slope in [7] was 2.5e-05 (inactive). For the same compound, in assay [8], the slope is 0.00348 (inactive). Moreover, the result in [9] was inactive.
Take `COC(=O)Nc1nc2ccc(Sc3ccccc3)cc2[nH]1`: the cell count in assay [1] worked out at 678. Besides, the inhibition in [1] was 4.6% (inactive); in [3], -3.1% (inactive); in assay [5], -5.24% (inactive); in assay [10], -5.89% (inactive); in assay [11], 43% (inactive); in [12] it was -12.9% (inactive). The inhibition of aggregation in assay [2] is 9.4% (inactive). Also, the nuclei count in assay [2] came to 103%; in [3], 76.4%. In addition, the z-score in assay [4] (setting [13]) is -0.13; in [4] (setting [14]), 0.104; in assay [4] (setting [15]) it was -0.162. In assay [6], the fluorescence slope was -0.475 (inactive). Besides, the NADPH fluorescence slope in assay [7] is -5.5e-05 (inactive). The slope in [8] was 0.00514 (inactive). For the same compound, the call in assay [9] was inactive.
`Cc1ccc(/C(O)=C2/C(=O)C(=O)N(Cc3ccco3)C2c2cccs2)cc1` (stereo not given): the cell count in assay [1] turned out to be 592. Further, the inhibition in assay [1] was -1.5% (inactive); in assay [3] it was -40.6% (inactive); in [5] it was -18.6% (inactive); in assay [10] it was -4.07% (inactive); in assay [11] it was -8% (inactive); in assay [12] it was 3.2% (inactive). Further, the inhibition of aggregation in [2] was -9.7% (inactive). Further, the figures for the nuclei count in [2] and in assay [3] were 111% and 136%, respectively. Also, the z-score is -0.164 in [4] (setting [13]), 0.546 in assay [4] (setting [14]) and 1.58 in assay [4] (setting [15]). Also, the fluorescence slope in assay [6] is -0.497 (inactive). In [7], the NADPH fluorescence slope is -6.4e-05 (inactive). Further, the slope in assay [8] is 0.00587 (inactive). Also, the result in assay [9] was inactive.
